Screens: PubChem BioAssay, Broad Institute
The full list was thinned out, with hits kept by preference.
DUX4 txn inh: DUX4-mediated transcription inhibition; 293T-iDUX4 ZSCAN4-Gaussia luciferase reporter, 24 h; hits give low values; AID 1224904; activity change, negative = inhibition, % (test concentration not listed); 37,000 compounds, 0.8% hits;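 active means mean inhibition of at least 10% in the main channel, exceeding the control channel by a set limit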;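 further: 0% = median of neutral control wells and -100% = median of positive control wells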
Active calls of the source: *; ! = not active in a repeat.

SMILES | DUX4 txn inh
CS(=O)(=O)Nc1ccc2c(c1)[C@@H]1C[C@@H](CC(=O)NCC(F)(F)F)O[C@H](CO)[C@@H]1O2 | 12.8
C[C@@H]1CN([C@H](C)CO)C(=O)c2c(c3ccccc3n2C)-c2ccccc2CO[C@H]1CN(C)Cc1ccc(C(=O)O)cc1 | 5.6
CCCNC(=O)Nc1ccc2c(c1)C(=O)N(C)[C@H]1CC[C@H](CC(=O)NCc3ccccc3)O[C@@H]1CO2 | 4.3
Cc1ccccc1-c1ccc([C@H]2[C@H]3CN(S(C)(=O)=O)CCCCN3[C@H]2CO)cc1 | -6.5
COCC(=O)N1CC2(C1)[C@H](c1ccccc1)[C@@H](CO)N2Cc1ccccc1OC | -7.9
C[C@@H]1CN([C@@H](C)CO)C(=O)c2c(c3ccccc3n2C)-c2ccccc2CO[C@@H]1CN(C)Cc1ccc(O)cc1 | -9.0
Cc1ccccc1-c1ccc([C@@H]2[C@@H](CO)N3CCCCN(S(=O)(=O)c4ccc(F)cc4)C[C@H]23)cc1 | -39.6*
C[C@@H]1CN([C@H](C)CO)C(=O)c2cc(C#Cc3ccccc3F)cnc2O[C@H]1CN(C)C(=O)Cc1cccnc1 | -2.1
O=C(C1CC1)N1CCCCN2[C@H](CO)[C@H](c3ccc(-c4cccc(F)c4)cc3)[C@@H]2C1 | -22.0*
CCCC#Cc1ccc2c(c1)O[C@@H](CN(C)C(=O)Nc1ccc(OC)cc1)[C@@H](C)CN([C@@H](C)CO)S2(=O)=O | -1.1
Cc1ccccc1-c1ccc(C2[C@H]3CNC[C@@H]2N3S(=O)(=O)c2ccc(F)cc2)cc1 (some centres undefined) | 1.5
COc1ccc(-c2cnc3c(c2)C(=O)N([C@@H](C)CO)C[C@@H](C)[C@@H](CN(C)Cc2ccc(C(=O)O)cc2)O3)cc1 | 1.3
Cc1noc(C)c1S(=O)(=O)N(C)C[C@H]1OCc2ccccc2-c2ccccc2C(=O)N([C@H](C)CO)C[C@H]1C | 2.3
O=S(=O)(c1ccccc1F)N1C[C@@H]2N[C@H](C1)C2c1ccc(-c2ccncc2)cc1 (some centres undefined) | -3.8
COc1cccc(S(=O)(=O)Nc2ccc3c(c2)C(=O)N(C)C[C@@H](OC)[C@H](C)CN(Cc2ccccc2F)[C@H](C)CO3)c1 | -25.9*
N#Cc1ccc(-c2ccc([C@H]3[C@@H](CO)N4CCCCN(C(=O)Nc5ccc(F)cc5)C[C@H]34)cc2)cc1 | -39.2*
N#Cc1cccc(-c2ccc(C3[C@@H]4CN(S(=O)(=O)c5ccccc5F)C[C@H]3N4)cc2)c1 (some centres undefined) | -53.6*!
CC(=O)N1[C@@H]2CN(S(=O)(=O)c3ccccc3C)c3ccccc3[C@@H]2[C@@H]1CO | -2.7
C[C@H](CO)N1C[C@H](C)[C@@H](CN(C)Cc2ccncc2)OCc2ccccc2-c2c(n(C)c3ccccc23)C1=O | 10.9
C[C@@H]1CN([C@H](C)CO)C(=O)c2c(c3ccccc3n2C)-c2ccccc2CO[C@@H]1CN(C)Cc1cccc2c1OCCCO2 | -6.4
c1cncc(-c2ccc(C3[C@@H]4CN(Cc5nccs5)C[C@H]3N4)cc2)c1 (some centres undefined) | -34.9*!
CS(=O)(=O)N1CCCCN2[C@H](CO)[C@H](c3ccc(-c4cccc(C#N)c4)cc3)[C@@H]2C1 | 14.5
Cc1ccc(S(=O)(=O)N[C@H]2CC[C@@H](CCn3cc(C4(O)CCCC4)nn3)O[C@H]2CO)cc1 | -0.3
COCC(=O)N1CC2(CN(Cc3nccs3)C2)c2c(n(C)c3cc(OC)ccc23)[C@@H]1CO | 10.0
C[C@@H]1CN([C@@H](C)CO)C(=O)c2ccccc2-c2ccccc2CO[C@@H]1CN(C)Cc1ccc(C(F)(F)F)cc1 | 12.3
SMILES | DUX4 txn inh
O=C(Nc1cccc(F)c1)N1C[C@@H]2N[C@H](C1)C2c1ccc(-c2ccc(F)cc2)cc1 (some centres undefined) | 8.6
O=C(NCc1ccccc1F)[C@@H]1[C@@H](CO)[C@@H]2Cn3c(cccc3=O)[C@@H]2N1CC1CC1 | 10.0
CN1c2ccc(-c3cccc(F)c3)cc2[C@@H]2[C@@H](CCN2C(=O)C2CCOCC2)[C@@H]1CO | 7.6
C[C@H](CO)N1C[C@H](C)[C@H](CN(C)Cc2ccc(O)cc2)OCc2ccccc2-c2c(n(C)c3ccccc23)C1=O | -1.5
CC(C)CC#Cc1ccc([C@@H]2[C@H]3CN(S(=O)(=O)c4ccc(F)cc4)CCCCN3[C@H]2CO)cc1 | -21.8*
COc1ccc(-c2ccc([C@@H]3[C@@H](CO)N4C(=O)CN(C(=O)c5ccccn5)C[C@H]34)cc2)cc1 | 15.0
C(=C\c1ccc(C2[C@@H]3CN(Cc4nccs4)C[C@H]2N3)cc1)/c1ccccc1 (some centres undefined) | -32.4*!
C[C@H]1CN([C@@H](C)CO)C(=O)c2c(c3ccccc3n2C)-c2ccccc2CO[C@@H]1CN(C)Cc1ccc(-c2ccccc2)cc1 | -41.4*
C[C@@H]1CN([C@H](C)CO)C(=O)c2c(c3ccccc3n2C)-c2ccccc2CO[C@@H]1CN(C)Cc1ccc(Cl)c(Cl)c1 | -18.7*
CCC(=O)N1[C@H](C(=O)NC2CCCC2)[C@@H](CO)[C@@H]2Cn3c(ccc(C4=CCCC4)c3=O)[C@@H]21 | 2.6
C[C@H]1CN([C@@H](C)CO)C(=O)c2c(c3ccccc3n2C)-c2ccccc2CO[C@@H]1CN(C)Cc1ccccc1C(F)(F)F | -29.8*
COc1cccc(S(=O)(=O)Nc2ccc3c(c2)C(=O)N(C)C[C@H](OC)[C@@H](C)CN(Cc2ccccc2F)[C@H](C)CO3)c1 | -3.7
CCC(=O)N1C[C@H](O)COC[C@@H]2O[C@H](CC(=O)NCc3ccccc3Cl)CC[C@H]21 | 7.3
CC(C)C#Cc1ccc([C@@H]2[C@H](C#N)N(C(=O)c3cccc(F)c3)[C@H]2CO)cc1 | 1.2
O=C(C[C@@H]1C[C@H]2c3cc(NC(=O)CC4CC4)ccc3O[C@H]2[C@H](CO)O1)NCc1cc(F)ccc1F | -2.8
O=S(=O)(c1ccccc1)N1CCCCN2[C@H](CO)[C@@H](c3ccc(-c4ccccc4)cc3)[C@@H]2C1 | -5.3
O=C(c1ccc2c(c1)OCO2)N1CC[C@@H]2[C@H]1c1cc(-c3ccccc3)ccc1N[C@@H]2CO | 6.2
C[C@H](CO)N1C[C@H](C)[C@H](CN(C)Cc2cccc(F)c2)Oc2ncc(C3=CCCC3)cc2C1=O | -2.0
Cc1noc(C)c1NC(=O)N(C)C[C@@H]1Oc2ccc(N(C)C)cc2CC(=O)N([C@H](C)CO)C[C@@H]1C | -3.5
O=C(c1cccnc1)N1C[C@@H]2N[C@H](C1)C2c1ccc(-c2ccccc2)cc1 (some centres undefined) | 10.7
CCC(=O)Nc1ccc2c(c1)OC[C@H](C)N(CC1CC1)C[C@@H](C)[C@H](OC)CN(C)C2=O | -2.8
COc1ccccc1S(=O)(=O)N1C[C@@H]2N[C@H](C1)C2c1ccc(-c2ccccc2C)cc1 (some centres undefined) | -42.1*!
Cc1cccc(-c2ccc(C3[C@H]4CNC[C@@H]3N4Cc3cccc(F)c3)cc2)c1 (some centres undefined) | 7.5
COC(=O)C[C@H]1C[C@H]2c3cc(NC(=O)Nc4ccccc4)ccc3O[C@H]2[C@@H](CO)O1 | 2.4
C[C@H]1CN([C@@H](C)CO)C(=O)c2ccccc2-c2ccccc2CO[C@H]1CN(C)Cc1cccc2c1OCCCO2 | -0.2
CN(C)C(=O)c1cccc(-c2ccc3c(c2)[C@@H]2[C@@H](CCN2C(=O)c2ccccc2F)[C@H](CO)N3)c1 | -6.3
O=C(Nc1ccc(F)cc1)N1CCCCN2[C@H](C1)[C@H](c1ccc(-c3cccc(F)c3)cc1)[C@@H]2CO | 9.0
